In PubChem BioAssay:
Activity calls are given as the source filed them. Unless noted, how the calls were made is not given here.

Tests used:
[1] = A549 cell viability effects, profiling panel, calcein-AM fluorescence, 48 h, basal (AID 1162); settings: higher = more signal; further: test concentration not given here
[2] = adipocyte viability effects, profiling panel, cell-based, 3T3-L1 adipocytes, calcein-AM fluorescence, 48 h, basal (AID 1163); settings: 3T3-L1 adipocytes viability, higher = more signal; further: test concentration not given here
[3] = HepG2 cell viability effects, profiling panel, calcein-AM fluorescence, 48 h, basal (AID 1164); settings: higher = more signal; further: test concentration not given here
[4] = MM1S cell viability effects, profiling panel, calcein-AM fluorescence, 48 h, basal (AID 1165); settings: higher = more signal;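 further: viability of MM1S multiple myeloma cells under basal unstimulated conditions; test concentration not given here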
[5] = basal RPMI8226 viability, no added stimulus, profiling panel, cell-based, calcein-AM fluorescence, 48 h, PK04 Diversity Set (AID 1166); settings: RPMI8226 myeloma viability, higher = more signal;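 further: cells grown under basal conditions without added stimulus; test concentration not given here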
[6] = basal HepG2 mitochondrial membrane potential changes, profiling panel, cell-based, JC-1 fluorescence, 24 h, 100 nL compound (AID 1167); settings: higher = more signal; further: test concentration not given here
[7] = basal 3T3-L1 adipocyte mitochondrial potential changes, profiling panel, cell-based, JC-1 fluorescence, 3T3-L1 adipocytes, 24 h, 100 nL compound (AID 1168); settings: JC-1 mitochondrial fluorescence, higher = more signal, called active from +8 up or from −8 down; further: test concentration not given here
[8] = basal RPMI8226 mitochondrial membrane potential changes, profiling panel, cell-based, JC-1 fluorescence, 24 h, 100 nL compound (AID 1169); settings: RPMI8226 myeloma, JC-1 mitochondrial potential fluorescence, higher = more signal; further: test concentration not given here
[9] = basal MM1S mitochondrial membrane potential changes, profiling panel, cell-based, JC-1 fluorescence, 24 h, 100 nL compound (AID 1170); settings: higher = more signal; further: test concentration not given here
[10] = A549 lung cancer cell viability effects, profiling panel, resazurin fluorescence, 24 h, PK04 Diversity Set (AID 1171); settings: higher = more signal, called active from +8 up or from −8 down; further: test concentration not given here
[11] = HepG2 liver cancer cell viability effects, profiling panel, resazurin fluorescence, 24 h, PK04 Diversity Set (AID 1172); settings: higher = more signal; further: test concentration not given here
[12] = basal S. cerevisiae growth modulation, no modifier, primary screen, OD600, strain BY4716, 24 h, basal condition (AID 1173); settings: OD600, 24 h, higher = more signal, called active from +8 up or from −8 down
[13] = MM1S myeloma cell viability, profiling panel, resazurin fluorescence, basal, 24 h, PK04 Diversity Set (AID 1174); settings: higher = more signal, called active from +8 up or from −8 down;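 further: MM1S multiple myeloma cell line; test concentration not given here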
[14] = biological target: Dihydroorotate dehydrogenase (quinone), mitochondrial (Plasmodium falciparum (isolate 3D7)) (UniProt Q08210); assay: PfDHODH enzyme inhibitors, primary screen, biochemical, C-terminal His tag, absorbance 600 nm (AID 1175); settings: DCIP absorbance 600 nm, higher = more signal, called active from +8 up or from −8 down;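 further: recombinant parasite enzyme with a five histidine tag at its C terminus; test concentration not given here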
[15] = P. aeruginosa biofilm formation inhibitors, primary screen, strain PAO1, LB-PBS medium, absorbance 600 nm (AID 1176); further: test concentration not given here; settings: P. aeruginosa PAO1 growth/biofilm, A600, 12 h; higher = more signal
[16] = S. cerevisiae RM11-1a growth modifiers, primary screen, strain RM11-1a, OD600, basal, 24 h (AID 1177); settings: OD600, 24 h, higher = more signal, called active from +8 up or from −8 down;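 further: cultures grown under basal conditions with no added stressor; test concentration not given here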
[17] = E. coli acrAB mutant growth effects, primary screen, E. coli filamentation inducers, strain DRC39, OD650, 24 h (AID 1178); settings: higher = more signal, called active from +8 up or from −8 down;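 further: growth measured as culture turbidity by optical density at 650 nm; test concentration not given here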
[18] = E. coli acrAB mutant growth effects, primary screen, E. coli filamentation inducers, strain DRC39, OD650, 48 h (AID 1179);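 further: screen aims at cell division blockers that make cells filament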; settings: E. coli DRC39 delta-acrAB growth, higher = more signal, called active from +8 up or from −8 down
[19] = RPMI8226 myeloma cell viability, profiling panel, resazurin fluorescence, basal, 24 h, PK04 Diversity Set (AID 1180); settings: higher = more signal;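 further: RPMI8826 multiple myeloma cell line at 5000 cells per well; test concentration not given here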
[20] = biological target: E3 ubiquitin-protein ligase XIAP (Homo sapiens) (UniProt P98170); assay: XIAP binders, primary screen, biophysical, small-molecule microarray, fluorescence 635 nm (AID 1181); settings: small-molecule microarray binding, higher = more signal;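 further: score merges 667 nm emission and signal to noise over triplicate slides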
Sequence of E3 ubiquitin-protein ligase XIAP (Homo sapiens) (P98170 whole entry, looked up): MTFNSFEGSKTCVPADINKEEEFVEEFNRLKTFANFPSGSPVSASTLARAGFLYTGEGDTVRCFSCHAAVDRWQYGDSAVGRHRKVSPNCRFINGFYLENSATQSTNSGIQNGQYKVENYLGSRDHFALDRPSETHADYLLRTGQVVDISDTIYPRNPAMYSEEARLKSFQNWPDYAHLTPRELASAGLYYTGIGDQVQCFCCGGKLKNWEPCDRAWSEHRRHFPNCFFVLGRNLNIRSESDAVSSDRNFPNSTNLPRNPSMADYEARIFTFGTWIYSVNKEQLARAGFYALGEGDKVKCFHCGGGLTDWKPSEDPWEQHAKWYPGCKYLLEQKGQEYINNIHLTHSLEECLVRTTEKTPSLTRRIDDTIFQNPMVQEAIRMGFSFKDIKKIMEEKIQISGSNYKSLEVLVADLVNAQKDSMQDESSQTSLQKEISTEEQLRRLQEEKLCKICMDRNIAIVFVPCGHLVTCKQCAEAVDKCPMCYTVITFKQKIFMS

Sequence of Dihydroorotate dehydrogenase (quinone), mitochondrial (Plasmodium falciparum (isolate 3D7)) (Q08210 whole entry, looked up): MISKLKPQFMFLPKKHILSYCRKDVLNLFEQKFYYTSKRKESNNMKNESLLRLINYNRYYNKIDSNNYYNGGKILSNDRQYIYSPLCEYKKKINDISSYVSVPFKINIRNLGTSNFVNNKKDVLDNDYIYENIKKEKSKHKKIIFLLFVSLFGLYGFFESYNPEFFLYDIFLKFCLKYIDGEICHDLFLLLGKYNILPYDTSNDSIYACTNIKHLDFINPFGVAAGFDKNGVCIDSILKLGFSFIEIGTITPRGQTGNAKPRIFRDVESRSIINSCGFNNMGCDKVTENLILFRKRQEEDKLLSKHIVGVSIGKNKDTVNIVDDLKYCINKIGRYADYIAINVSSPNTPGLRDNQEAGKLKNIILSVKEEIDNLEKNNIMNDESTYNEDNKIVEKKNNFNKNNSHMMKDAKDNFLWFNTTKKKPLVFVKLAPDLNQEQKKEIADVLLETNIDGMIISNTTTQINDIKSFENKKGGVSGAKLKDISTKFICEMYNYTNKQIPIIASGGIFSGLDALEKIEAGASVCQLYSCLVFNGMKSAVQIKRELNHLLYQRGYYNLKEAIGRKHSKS

Structure (SMILES) | z-score [1] | z-score [2] | z-score [3] | z-score [4] | z-score [5] | z-score [6] | z-score [7] | z-score [8] | z-score [9] | z-score [10] | z-score [11] | z-score [12] | z-score [13] | composite z-score [14] | z-score [15] | z-score [16] | z-score [17] | z-score [18] | z-score [19] | composite z-score [20]
C=CCC(OC(C)=O)[C@@H]1[C@@H](N(Cc2ccc(-c3cccc(C(F)(F)F)c3)o2)C(=O)c2ccc(C)cc2)c2cc(OCCCO)ccc2N1C(=O)c1ccc2ccccc2c1 (stereo not given in full) | -0.403 | 0.821 | 0.236 | 0.47 | 0.966 | 3.41 | 0.586 (inactive) | 0.102 | -0.555 | 0.462 (inactive) | 0.472 | 0.656 (inactive) | 0.845 (inactive) | -0.689 (inactive) | -0.124 (inactive) | 0.544 (inactive) | -0.0973 (inactive) | 0.759 (inactive) | 1.37 | -0.0878
CCOC(=O)c1ccc(NC(=O)O[C@H]2[C@H](OC(=O)Nc3ccc4c(c3)OCO4)[C@@H](OC(=O)Nc3ccc4c(c3)OCO4)[C@@H](OC)O[C@@H]2CO)cc1 | -0.742 | 0.558 | -1.09 | -1.05 | -0.141 | 0.305 | 0.463 (inactive) | -0.66 | -0.979 | -0.214 (inactive) | -0.741 | 1.1 (inactive) | -0.849 (inactive) | 0.0737 (inactive) | 2.08 (inactive) | 2.29 (inactive) | 1.04 (inactive) | -0.0515 (inactive) | -0.836 | 0.519
COC(=O)[C@@]1(Cc2ccc(OC)cc2)[C@H]2c3cc(C(=O)N4CCCC4)n(Cc4c(-c5ccccc5)noc4C)c3C[C@H]2CN1C(=O)c1ccccc1 | -0.893 | -0.451 | -0.176 | -2.72 | -4.68 | 0.128 | -0.732 (inactive) | -0.774 | -1.52 | 0.356 (inactive) | -0.338 | 1.63 (inactive) | -0.39 (inactive) | 0.486 (inactive) | -0.526 (inactive) | 1.18 (inactive) | 0.343 (inactive) | -0.57 (inactive) | -0.61 | -0.0048
O=C1NC(=O)C2C1C=CC(C(O)CCc1ccccc1)N2Nc1ccc(Cl)cc1Cl (stereo not given) | -0.308 | -0.217 | -0.588 | -2.19 | -1.19 | -2.19 | -1.75 (inactive) | -0.236 | -0.0222 | -0.768 (inactive) | -1.24 | -3.34 (inactive) | -1.59 (inactive) | -0.596 (inactive) | 0.667 (inactive) | -0.385 (inactive) | -0.172 (inactive) | -0.611 (inactive) | -1.77 | 0.178
CN1C(=O)C2C=CC(C(O)c3ccc(F)cc3)N(Nc3ccccc3)C2C1=O (stereo not given) | -0.434 | -1.02 | -0.613 | -1.82 | 0.196 | -1.81 | -0.8 (inactive) | 0.663 | 0.431 | -0.369 (inactive) | -1.05 | 0.544 (inactive) | -1.24 (inactive) | 0.869 (inactive) | 0.944 (inactive) | 1.38 (inactive) | -1.03 (inactive) | -0.894 (inactive) | -1.58 | 0.0761
CCCCN1CC=CC23O[C@@H]4/C=C\CCC(C)OC(=O)C4[C@H]2C(=O)N(C(CO)C(C)C)[C@@H]3C1=O (stereo not given in full) | 0.0282 | -0.21 | 0.519 | 1.61 | -0.773 | -0.403 | -1.27 (inactive) | 0.0795 | -0.676 | -0.0227 (inactive) | 0.229 | 0.844 (inactive) | 0.382 (inactive) | -1.29 (inactive) | 0.991 (inactive) | 0.164 (inactive) | 0.375 (inactive) | 0.156 (inactive) | -0.0048 | 0.48
C=C(COC)/C(=C/C[C@H](OC(=O)c1ccncc1)c1ccccc1OCCO)c1cnc2ccccc2c1 | 0.265 | 0.688 | -0.693 | -2.28 | -0.533 | 1.23 | -0.296 (inactive) | -0.32 | -0.0279 | 2.05 (inactive) | 2.02 | -0.865 (inactive) | 0.247 (inactive) | -3.12 (inactive) | -0.104 (inactive) | -0.0351 (inactive) | 0.213 (inactive) | -0.121 (inactive) | 0.377 | -0.0102
COCCCNC(=O)[C@]1(CCS(=O)(=O)c2ccccc2)N=C(c2ccc(OCCCO)cc2)O[C@@H]1c1ccccc1CN=[N+]=[N-] | 1.61 | 0.652 | 1.15 | 0.114 | 0.0901 | 0.542 | 0.482 (inactive) | -0.393 | -1.34 | -0.97 (inactive) | -0.776 | 1.67 (inactive) | -3.5 (inactive) | 0.36 (inactive) | 0.438 (inactive) | 1.62 (inactive) | 0.0971 (inactive) | 0.748 (inactive) | -0.601 | 0.481
CCOC(=O)c1ccc(NC(=O)O[C@H]2[C@H](OC(=O)Nc3ccc4c(c3)OCO4)[C@H](OC(=O)Nc3ccc4c(c3)OCO4)[C@@H](OC)O[C@@H]2CO)cc1 | -0.83 | 0.529 | -1.02 | -0.982 | -1.21 | -0.691 | -0.289 (inactive) | -0.576 | -1.09 | -0.824 (inactive) | -1.09 | 1.12 (inactive) | -1.55 (inactive) | -0.57 (inactive) | 0.95 (inactive) | 1.57 (inactive) | 1.11 (inactive) | 0.311 (inactive) | -1.36 | 0.32
